Screening data as filed in PubChem.
C diff HTS: inhibitors of Clostridium difficile growth; 0.25% of 86,000 active; growth activity, negative = inhibition, % at 16 µg/mL (by protocol); Clostridium difficile clinical isolate growth, OD600, 24 h; active compounds read low; AID 1259249;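 active means mean growth activity at or below -80% and every replicate also at or below -80%; inconclusive means mean at or below -80% but some replicate above -80%; inactive means mean growth activity above -80%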
T cruzi growth-1: inhibitors of T. cruzi proliferation; T. cruzi beta-gal in NIH3T3, GalScreen luminescence, 90 h; 5.9% of 77,000 active; inhibition, % at 8.34 µM;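 active means mean inhibition above about 93%, with at least 55% of replicates each passing it, limit read from the data, passing the limit was not always enough; inconclusive means only one of those two conditions holds; inactive means neither condition holds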
Pf Dd2 growth: blocks growth of Plasmodium falciparum Dd2 parasites; 2.3% of 94,000 active; activity change, % at 10 µM; P. falciparum Dd2 growth, SYBR Green, 72 h; active compounds read low; AID 1159554; in the data active means activity change below about -80%; inconclusive means no clear call, values can overlap the other calls
T cruzi growth-2: Trypanosoma cruzi proliferation inhibition; T. cruzi beta-gal in NIH3T3, GalScreen luminescence, 90 h; 72% of 5,600 active; AID 651739; shares compounds with T cruzi growth-1; inhibition, % at 8.35 µM;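 active means mean replicate inhibition above about 95% and at least 55% of replicates individually reaching it, limit read from the data; inconclusive means only one of the two criteria is met; inactive means neither criterion is met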
T cruzi growth-3: Trypanosoma cruzi proliferation inhibition | shares compounds with T cruzi growth-1 | T. cruzi beta-gal in NIH3T3, GalScreen luminescence, 90 h | inhibition, % at 2.09 µM | 21% of 5,600 active | AID 651740;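 active means mean inhibition above about 95%, with at least 55% of replicates also reaching it, limit read from the data; inconclusive means meets just one of the two conditions; inactive means meets neither condition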
NIH3T3 tox: NIH/3T3 (mouse) viability loss. shares compounds with T cruzi growth-1. NIH/3T3 viability, CellTiter-Glo ATP luminescence, 90 h. cytotoxicity (signal decrease), % at 8.35 µM. 14% of 5,600 active. AID 651742;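 active means mean signal decrease across replicates above about 35% based on untreated-well scatter, with enough replicates individually passing, limit read from the data; inconclusive means no rule stated though some were filed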
3T3 cytotox 2: cytotoxicity in mouse NIH/3T3 fibroblasts; shares compounds with T cruzi growth-1; NIH/3T3 viability, CellTiter-Glo ATP luminescence, 90 h; inhibition, % at 24.9 µM; 56% of 5,600 active; AID 651744;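 active means mean loss of cell viability signal at or above a set limit, and enough replicates individually reaching it; inconclusive means meets only the mean limit or only the replicate share; inactive means meets neither condition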
Numbers stand for hits; 0 = inactive; ? = inconclusive; - = no result shown. A selection: hits, their analogues and other compounds. The true share with any hit is near 6.8%.

SMILES | C diff HTS | T cruzi growth-1 | Pf Dd2 growth | T cruzi growth-2 | T cruzi growth-3 | NIH3T3 tox | 3T3 cytotox 2
COCC(=O)N(C)C[C@@H]1Oc2cc(C#C[C@H](C)O)ccc2S(=O)(=O)N([C@H](C)CO)C[C@H]1C | 0 | 0 | - | - | - | - | -
COc1cccc(-c2ccc(C3[C@@H]4CN(S(=O)(=O)c5ccccc5)C[C@H]3N4)cc2)c1 (stereo partly drawn) | 0 | - | 0 | - | - | - | -
COc1ccc(S(=O)(=O)N(C)C[C@H]2Oc3ccc(NC(=O)Nc4ccc(C(F)(F)F)cc4)cc3C(=O)N([C@H](C)CO)C[C@H]2C)cc1 | 0 | ? | 0 | 103 | 0 | 42 | 51
C[C@@H]1CCCCO[C@H](CN(C)C(=O)Nc2ccc3c(c2)OCO3)[C@@H](C)CN([C@@H](C)CO)C(=O)c2cc(NC(=O)c3ccccc3)ccc2O1 | 0 | 0 | 0 | - | - | - | -
C[C@@H]1CN([C@@H](C)CO)C(=O)c2cc(C#CCN(C)C)cnc2O[C@H]1CN(C)C(=O)c1cccc(F)c1 | 0 | 0 | 0 | - | - | - | -
CO[C@@H]1CN(C)C(=O)c2ccc(NC(=O)c3ccc(F)cc3)cc2OC[C@@H](C)N(C(=O)CN(C)C)C[C@@H]1C | - | 0 | - | - | - | - | -
CC=Cc1ccc2n(c1=O)C[C@H]1[C@H](CO)[C@@H](C(=O)NCCC)[C@@H]2N1CC1CCOCC1 (mixture of isomers) | 0 | 0 | 0 | - | - | - | -
C[C@H]1CCCCO[C@@H](CN(C)C(=O)Nc2ccccc2)[C@@H](C)CN([C@@H](C)CO)C(=O)c2cc(NC(=O)NC3CCCCC3)ccc2O1 | - | 97.8 | 0 | ? | 0 | 0 | 0
C[C@H]1CCCCO[C@@H](CN(C)C(=O)Nc2ccc3c(c2)OCO3)[C@@H](C)CN([C@@H](C)CO)C(=O)c2cc(NC(=O)C3CCCCC3)ccc2O1 | 0 | 0 | 0 | - | - | - | -
COc1ccc(S(=O)(=O)N(C)C[C@@H]2Oc3cc(C4=CCCC4)ccc3S(=O)(=O)N([C@@H](C)CO)C[C@@H]2C)cc1 | 0 | 109.0 | 0 | 104.3 | 0 | 0 | 38.5
C[C@@H]1CCCCO[C@@H](CN(C)Cc2ccc(C(F)(F)F)cc2)[C@@H](C)CN([C@@H](C)CO)C(=O)c2cc(NC(=O)CCCN(C)C)ccc2O1 | 0 | 99.9 | -85.0 | 105.2 | 0 | 0 | 102.4
C[C@@H]1CCCCO[C@H](CN(C)S(=O)(=O)c2cccs2)[C@H](C)CN([C@@H](C)CO)C(=O)c2cc(NS(=O)(=O)c3ccc(Cl)cc3)ccc2O1 | 0 | 95 | 0 | 102 | 0 | 0 | 0
O=C(C[C@@H]1CC[C@@H]2[C@H](COC[C@H](O)CN2C(=O)c2cnccn2)O1)NCc1ccccc1 | - | 0 | 0 | - | - | - | -
C[C@@H]1CN([C@H](C)CO)C(=O)c2cc(NC(=O)Nc3cccc4ccccc34)ccc2O[C@@H](C)CCCCO[C@H]1CN(C)Cc1ccncc1 | 0 | 99.7 | 0 | 107.2 | 0 | 36.3 | 46.9
CCCN1C[C@@H](C)[C@H](OC)CN(C)C(=O)c2cc(NS(=O)(=O)c3cn(C)cn3)ccc2OC[C@@H]1C | - | 0 | 0 | - | - | - | -
C[C@H](CO)N1C[C@H](C)[C@H](CN(C)Cc2ccccc2C(=O)O)Oc2cc(-c3ccc(C(=O)N(C)C)cc3)ccc2S1(=O)=O | 0 | 0 | 0 | - | - | - | -
COC(=O)C[C@H]1CC[C@@H]2[C@@H](COc3ccc(NC(=O)NCc4ccccc4)cc3C(=O)N2C)O1 | 0 | 0 | 0 | - | - | - | -
CN(C)C(=O)c1cccc(-c2ccccc2[C@@H]2[C@@H](C#N)N(C(=O)C3CCCCC3)[C@@H]2CO)c1 | 0 | - | 0 | - | - | - | -
Cc1ccc(S(=O)(=O)N(C)C[C@H]2OCCCC[C@H](C)Oc3ccc(NC(=O)NC4CCCCC4)cc3C(=O)N([C@H](C)CO)C[C@@H]2C)cc1 | 0 | 112 | 0 | 109 | 0 | 0 | 0
COc1ccc(CN(C)C[C@@H]2OCCCC[C@@H](C)Oc3ccc(NC(=O)Nc4cccc5ccccc45)cc3C(=O)N([C@@H](C)CO)C[C@H]2C)cc1 | 0 | 0 | 0 | - | - | - | -
